Test results from the supplement of paper PMC3334620.
The full ranking holds about 33,000 sequences; the median of “E-score (-0.5 to 0.5)” is about -0.016, and the highest 2% start at about 0.31. This excerpt belongs to a sample that is enriched for the highest values.

Target: Cst6 (UniProt P40535)
Assay: PBM E-score (8-mer binding enrichment) (E-score (-0.5 to 0.5)); higher = stronger / more preferred TF binding
Conditions: protein concentration: 200 nM; construct: GST-DNA-binding domain
Procedure: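 Universal 'all 10-mer' protein binding microarrays (Agilent AMADID 015681) probed with GST-tagged S. cerevisiae TFs (full-length or DBD) made by in vitro transcription/translation (PURExpress), about 100-200 nM. Bound TF was detected with fluorescent anti-GST. Each ungapped 8-mer (which stands for itself and its reverse complement) is scored by the PBM enrichment score (E-score), a modified Wilcoxon-Mann-Whitney statistic from -0.5 to +0.5, computed with the Universal PBM Analysis Suite. Scale: above 0.35 generally sequence-specific binding.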

Chain of UniProt P40535 (P40535 whole entry): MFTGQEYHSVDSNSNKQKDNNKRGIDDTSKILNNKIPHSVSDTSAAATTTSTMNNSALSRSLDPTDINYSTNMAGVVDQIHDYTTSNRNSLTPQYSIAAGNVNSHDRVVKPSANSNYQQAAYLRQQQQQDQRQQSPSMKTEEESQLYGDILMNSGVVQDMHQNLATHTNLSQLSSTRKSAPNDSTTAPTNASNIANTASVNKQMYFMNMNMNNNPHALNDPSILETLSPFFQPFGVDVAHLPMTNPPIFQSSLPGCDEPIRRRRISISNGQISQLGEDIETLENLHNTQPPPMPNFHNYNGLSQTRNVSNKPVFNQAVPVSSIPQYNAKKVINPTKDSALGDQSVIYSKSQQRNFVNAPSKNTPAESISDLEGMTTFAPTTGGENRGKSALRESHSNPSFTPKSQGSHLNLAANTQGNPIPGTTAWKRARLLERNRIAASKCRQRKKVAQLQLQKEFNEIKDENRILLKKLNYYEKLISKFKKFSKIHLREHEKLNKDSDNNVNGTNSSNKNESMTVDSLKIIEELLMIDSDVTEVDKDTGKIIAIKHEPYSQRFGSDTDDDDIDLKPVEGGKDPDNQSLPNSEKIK

Sequence	PBM E-score
TCACGTAA	0.415
CGTTGTCC	0.126
CTCGCATC	0.00499
ACCGTCCA	-0.185
AATCGTCT	0.11
GCTGATAC	-0.0819
CGGATGAG	-0.135
AGTAAGGA	-0.0515
GATATTAA	0.201
AACACCCA	-0.246
ATTTGTTC	0.332
AATTACCG	0.196
GCACGTAA	0.232
AACATCCT	-0.0218
GAGGATTA	-0.125
CATGAGAG	0.0742
CTGGAGCA	-0.0734
ACGCGTCC	-0.129
AATTTCGG	0.127
GGAAAACC	-0.0924
GGTCACGA	0.0109
CATGACAG	0.118
ATGACAGG	0.0675
TAAGATAA	0.159
CTCATACA	0.116

Sequence	PBM E-score
CCGTAACC	-0.0836
AAACAAAA	0.219
CCGTCCCC	-0.289
TATTTTAA	0.259
AGGGCATA	0.0409
CAATGACG	0.469
GGGCCGCA	-0.0641
GCCTTAAA	0.151
AACGTACA	0.0856
CCTCATTC	-0.0459
CCGGATCG	-0.134
ACCGTATA	-0.0183
AGTACATC	-0.0114
ATAACGTA	0.398
TCCTCCGA	-0.395
AAGTGAAA	0.193
CGCGGCGA	0.27
CGAGGCGC	0.188
CAGATGAC	0.383
ATCGCAGG	-0.199
CGAATTAG	0.0675
CGAGCCCG	-0.126
CGCTTGAC	-0.0844
CCGTATAA	0.225
AGAGCTCA	-0.192

Sequence	PBM E-score
CGTCAATC	0.337
CCGTCAGC	0.0302
ATTGAAAA	0.31
CTATCATC	0.0729
GATACCGC	-0.0789
CAGCCAAC	-0.13
AGAATGAG	-0.0205
CAAGTGCC	0.0401
CGGACATA	0.0467
CTCATCTA	-0.113
AGGTCAAC	-0.0368
TAGTGCCA	-0.123
ACAGGGTC	-0.231
CATCATTA	0.327
AAAAAAAG	0.211
TCATATAA	0.305
CCGATCTA	-0.27
AAGTCATC	0.114
CGAAGTCA	0.0581
ATGATGCC	0.347
CGGTGACA	0.266
AGTCACGC	-0.07
ACTATTGA	0.202
ATTATTTA	0.305
CGAACCCG	-0.251

Sequence	PBM E-score
GCCAACCA	-0.0975
AATCATCA	0.308
ATATTTAC	0.175
AATGCACG	0.0682
CTTTGGGC	-0.163
AGTATATA	0.348
ACCTAGGG	-0.159
CAACTTCG	0.0207
CCAATGAA	-0.187
CCCATGAC	0.336
CTGATGCC	0.113
ACACGGCT	0.266
GACAGAAA	0.311
ACGCGGCT	0.248
TAACGAAA	0.27
TGAGATCA	0.344
CGTAATAA	0.325
CGCTGACG	0.384
AAGATGAC	0.345
ACGTATTG	0.238
ACTCGTCC	-0.094
AGATATCA	0.198
ATAATAAC	0.205
AAAATTAG	0.159
CTGTCATC	0.186

Sequence	PBM E-score
AACACAAA	0.0222
GATATTAC	0.352
AAGCTCAC	-0.167
AAGAATTG	0.182
GAATTCAC	0.0689
GGCTCCCC	-0.226
ACGGGGCC	0.00152
AGCTGTGA	0.135
TAATGACA	0.347
ATTAAATC	0.212
AGTCACGA	0.0257
ATCAAAGG	-0.0902
CTGACATA	0.324
AACGTCTG	0.0755
AAGATTAC	0.127
CATGTAAC	0.014
GTACCAGA	-0.199
GCCGTCAA	0.0714
ATAACGTG	0.213
AGGTCAAG	-0.0961
CCAAAAGA	0.207
CACCGCAG	-0.116
CTCACCGA	0.048
GCCGCCGC	0.205
ACAGGCCA	-0.202

Sequence	PBM E-score
CACGTGAC	0.148
CCTCGAAA	0.0797
AACTAATA	0.336
TCGCGTAA	0.314
GAACGTCA	0.442
CCTGCACA	-0.179
AATTTTAT	0.346
GATCATGC	-0.137
TCGCGCAA	0.15
GACGTAAC	0.46
AAACGTAT	0.276
ACAGCCCC	-0.228
GCTTAGAC	-0.195
ACAATGAC	0.336
GTACATCA	0.275
GAACGGTC	-0.223
AGGGCAGA	-0.248
GCACACTA	-0.138
CGTATGAC	0.443
AAACAGGC	-0.0905
TATACCGA	0.00086
TACCTGCA	-0.0618
CGCATCCC	-0.216
TTCATAAA	0.212
AATGACTA	0.041

Sequence	PBM E-score
GCATTAAA	0.163
CCAGGCGA	-0.317
AACGTCAT	0.489
GGAAAAGA	0.0532
ATGTCACC	0.465
AATCACTA	0.159
GAGTATGA	0.169
CTACATCA	0.302
ATCCCAGG	-0.234
AATATGAC	0.35
TGCGTCCA	-0.0683
AGTTGCTG	-0.0492
CTGCCGCA	0.0518
ACTCTGGA	0.109
AGTCACTC	-0.033
CCTATGGC	-0.219
CCGTACTC	-0.113
AGTATGAG	0.0817
GCCGCGGC	0.31
AGGTCATC	0.231
CCAGTGTC	-0.108
GATGATGC	0.328
CTACGTAA	0.451
AAGTCATA	0.283
GATGACCC	-0.0821

Sequence	PBM E-score
CACCCTCA	-0.212
CATATGAC	0.366
ATGAACTG	0.12
CTGGCGTC	-0.0408
AGTGACAA	0.169
CCGCGCGC	0.151
AGGTCAAT	0.0479
CGGACATC	-0.196
ACCGGGTG	-0.19
CCTATGAC	0.221
GGCCGCTA	-0.232
ACTTCGTA	-0.0634
GCTAACCC	-0.223
AGGTCATG	0.221
GGAGAATA	0.103
CATAATAG	0.202
CCGTAATA	0.176
CATAGTTC	0.0666
AGAACGTC	0.142
CACGCCCA	-0.21
ACGATGCA	-0.00326
GTGCGTAA	0.192
ATCGTCTC	-0.0844
AGTTGACC	-0.114
CACGTATA	0.167

Sequence	PBM E-score
CGATGACA	0.383
GTTGTTCA	0.0498
CCTCATCG	0.00595
CACTGACG	0.371
ACATCCGT	0.0894
AATATTGG	0.0316
CGGGTTCA	-0.134
ACGTAATC	0.484
ATGTTCGA	0.0764
GGCAGGCC	-0.332
CATCTAAA	0.194
GATGGCCC	-0.106
ACGCCGGG	-0.254
AATTCGTC	0.316
CGCATCCG	-0.0682
GACTTGAA	-0.171
ATGACCTC	0.349
CGGTCGTA	-0.304
AGCCGCAC	0.188
AGATCATG	0.137
GTAATTAC	0.287
GACCGTCA	0.137
ATTTTTTA	0.325
GGTAGGCA	-0.184
AGTATATG	0.111

Sequence	PBM E-score
ACCGCCGT	0.209
CATTACGC	0.219
ACCGTCGG	-0.194
AAGCTTTG	-0.087
TCATTGCA	0.321
GTCATCTA	0.368
CGACGTAA	0.451
ACGGCGGC	0.156
ACTCAAAC	0.158
GTAATAAC	0.197
GTGACTCA	0.228
ATGTATGA	0.336
CTCATTGA	-0.0286
AGCATCAT	0.251
ACGGCACT	0.352
ACGATGAA	0.154
CGACAGAG	-0.315
AACGTACC	-0.185
ACATTTCC	0.13
CACATCAA	0.162
CCAATTGG	-0.0187
CCATCACC	0.15
CGTCTCGA	0.143
CCAGAAGG	-0.0896
CACGTAAC	0.262

Sequence	PBM E-score
AATCATAG	0.189
AACTCGAG	-0.0652
ATTAAGCG	0.108
CATCACCA	0.372
TCTTGCCA	-0.0736
GTCGCCCA	-0.192
AATATTAT	0.242
ATAATCTA	0.0831
ACAATTAA	0.319
AAAACGCG	0.205
CGTGACAA	0.108
GACGTCGC	0.236
AAACGTCT	0.14
CACGTCAC	0.489
CACCAAAC	0.17
CAATATAC	-0.0952
ACTGTCAC	0.141
ACATGACT	-0.0377
CATGACGC	0.455
GAATGTGC	0.07
ATGACGCA	0.485
CCAAACTC	-0.0716
ATATGTCC	0.121
CAGCGGTA	0.0522
ACAAAAGT	0.164

Sequence	PBM E-score
CTATGTCC	-0.152
ACGACGAA	0.0916
GACGGCAC	0.23
CTCATTGC	0.105
GTAGCGAC	-0.304
GTACGTTA	0.124
CCGGACGC	8e-05
GGTCATCA	0.247
ACCGGTCA	-0.0152
CGTACGGA	0.168
GTGCTATA	0.0846
ACGTATGA	0.432
TTATCCAA	0.162
ACGGTCAC	0.152
GGGCCTGA	-0.239
ATACGGCG	0.36
ATGACATC	0.478
GTCATATA	0.377
CAAGGCAG	-0.119
AATGTAAG	0.192
ATTGATAC	0.154
GTGTCACA	0.229
TCGGCTCA	-0.0753
CATATAAG	0.146
AGACATAA	0.0351

Sequence	PBM E-score
AGCCTCGC	-0.0857
CCGGCACG	-0.1
CCCTTCCG	-0.274
CTATGACC	0.193
GAAGAACA	0.131
CCGTCAGG	-0.107
ATCAGACA	-0.00162
CAGGGTTA	-0.124
ACGCCAAT	0.223
CCGATGAC	0.336
GCGACGCA	0.0151
AGGGCACC	-0.282
AGATGATA	0.211
ACGTTAGG	0.112
GTGCGGCA	0.311
AAGTAAGT	0.116
ATGTCATG	0.425
CCTCCTAG	-0.121
CTCGTTCA	0.022
CTCAGACC	-0.22
ACATCATA	0.443
AACGTACT	0.0968
TTTATAAA	0.359
GAGTTTTA	0.122
TGATGAAA	0.289

Sequence	PBM E-score
ACTGGTTA	0.0197
AAAACATG	0.114
TAACGTGA	0.284
GCCGTGCA	0.279
CTTGTTAC	0.0412
ACGGCGCC	0.364
CGGCGTCC	0.113
ACGTATAC	0.307
CTCAATGA	0.14
AGTAGGTA	-0.0379
AATCATTA	0.28
AGATGACG	0.473
CTCACGTC	0.14
GCGCCGCA	0.38
ATTTCATG	0.00873
ACGTCAGA	0.464
GCCGTGCC	0.308
ACTAAAGC	0.0156
AGGTGCGA	-0.148
